GPR151 ag – activates the human receptor GPR151; PathHunter beta-arrestin GPR151 cells, luminescence; Q8TDV0; actives 1% (n = 650,000); activation, % at 11.2 µM; in the data active = activation above about 4.9%;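 note: 0% = median of compound wells and 100% = cells with positive control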
FBW7 activator – activators of human E3 ligase FBW7; Q969H0; AlphaScreen FBW7–phospho-cyclin E peptide binding, activator screen; normalized activity (activation), % at 26.1 µM; actives 0.13% (n = 650,000); in the data active = normalized activity above about 1.9%;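 note: purified mutant Fbw7 with reduced substrate affinity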
MITF inh – human MITF inhibition, primary screen | AlphaScreen MITF homodimerization, bead proximity signal | inhibition, % at 2.6 µM | actives 0.91% (n = 650,000); in the data active = inhibition above about 50%;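 note: 0% = vehicle wells with protein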
Target sequence (O75030 whole entry, looked up): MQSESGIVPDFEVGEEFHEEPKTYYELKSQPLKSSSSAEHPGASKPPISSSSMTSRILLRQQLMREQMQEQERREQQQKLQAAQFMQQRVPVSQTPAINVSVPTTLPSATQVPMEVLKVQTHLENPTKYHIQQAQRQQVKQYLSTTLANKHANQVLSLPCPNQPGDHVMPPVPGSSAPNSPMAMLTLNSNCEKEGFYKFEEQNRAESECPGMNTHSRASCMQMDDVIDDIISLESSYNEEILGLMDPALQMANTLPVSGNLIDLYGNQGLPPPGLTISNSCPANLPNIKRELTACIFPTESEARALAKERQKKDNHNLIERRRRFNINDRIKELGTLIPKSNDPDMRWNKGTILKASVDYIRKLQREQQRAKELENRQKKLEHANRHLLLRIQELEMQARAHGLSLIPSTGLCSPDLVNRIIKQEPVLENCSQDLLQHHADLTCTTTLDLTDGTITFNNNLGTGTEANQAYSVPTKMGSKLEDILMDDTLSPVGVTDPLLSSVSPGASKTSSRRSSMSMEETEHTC
TEAD-YAP inh – TEAD-YAP interaction inhibition; HEK-TIYL cells, TEAD-Gal4/YAP UAS-luciferase luminescence; actives 1.4% (n = 640,000); inhibition, % at 9.12 µM; in the data active = inhibition above about 32%;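 note: 0% = median of test compound wells and 100% = reference inhibitor wells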
GPR151 conf act – human GPR151 activation, confirmation screen; shares compounds with GPR151 ag; GPR151 PathHunter beta-arrestin cells, luminescence, 90 min; % of EA-reagent control over plate median; activation, % at 11.2 µM; 6,700 tested, under 10 active;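 active = mean percent activation across replicates above the confirmation screen cutoff of 4.91%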
GPR119 ag – activates human GPR119 in a GPR151 counter-screen; shares compounds with GPR151 ag; GPR119 PathHunter beta-arrestin cells, luminescence, 90 min; 0 = compound-well median, 100 = enzyme-acceptor control; activation, % at 11.2 µM; actives 0.3% (n = 6,700); AID 1508611;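 active = mean percent activation in the counterscreen above 29.09%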;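 note: counterscreen on off-target GPR119 to flag nonselective hits from the GPR151 activator screen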
* = called active by the depositor; . = no result shown. A selection: hits, their analogues and other compounds. The true share with any hit is near 3.5%.

SMILES	GPR151 ag	FBW7 activator	MITF inh	TEAD-YAP inh	GPR151 conf act	GPR119 ag
CCOC(=O)c1ccc(NC(=O)C(=O)Nc2ccc3nc4n(c(=O)c3c2)CCCCC4)cc1	-0.5	-0.1	-2.1	7.1	.	.
Cn1c(=O)c2c(ncn2CC(=O)Nc2ccc(I)cc2)n(C)c1=O	-1.2	-0.1	0.7	-1.4	.	.
Cc1ccc(OCC(=O)NNC(=O)COc2ccccc2C)cc1	2.0	-0.1	0.4	7.6	.	.
CN(C(=O)COc1ccc(C(C)(C)C)cc1)C1(C)CCS(=O)(=O)C1 (stereo unspecified)	5.5*	-0.1	-11.6	7.8	-0.8	-1.5
O=C(CCN1CCOCC1)OC1CCCCC1S(=O)(=O)Cc1ccc(Cl)cc1 (stereo unspecified)	0.1	-0.1	22.2	4.9	.	.
Cc1ccc2oc(-c3cccc(NC(=S)NC(=O)c4ccc(Cl)cc4)c3C)nc2c1	5.3*	0.2	2.1	-32.3	0.3	4.3
N#CC1=C(N)Oc2c(ccc3ccccc23)C1c1cccc(F)c1 (stereo unspecified)	-0.1	0.8	-0.1	4.9	.	.
CCn1c(SCC(=O)NCc2cccs2)nnc1-c1cccs1	6.9*	0.1	4.9	20.7	-0.4	-0.5
Cc1noc(C)c1CC(=O)N1CCOc2ccc(C(O)c3ccccn3)cc2C1 (stereo unspecified)	0.0	0.0	7.7	-3.9	.	.
CCOc1ccc(NC(=O)CSc2nc3ccc(N4CCCCC4)cc3c(=O)n2Cc2ccccc2)cc1	7.7*	0.0	-1.3	9.4	0.4	8.1
COc1ccc(-c2cc(NCCCN3CCCC3=O)ncn2)cc1	-0.1	0.1	-3.0	-11.0	.	.
COC(=O)c1c(NC(=O)CSc2nnc(C)s2)sc(C(C)=O)c1C	7.4*	0.0	4.7	2.6	0.2	6.7
CCOc1ccc(-c2[nH]nc3c2C(c2ccccc2F)C(C#N)=C(N)O3)c(OCC)c1 (stereo unspecified)	7.1*	0.2	10.2	1.1	-0.6	6.3
O=C(N[C@H]1C[C@H]2C(=O)N3CCC[C@@H]3C(=O)N2C1)c1cc(F)c(F)cc1F	0.6	1.1	7.1	-33.1	.	.
CCS(=O)(=O)N1Cc2ccccc2CC1C(=O)Nc1sc2c(c1C(N)=O)CCCC2 (stereo unspecified)	0.7	0.5	-0.5	9.1	.	.
O=C(Oc1ccc(C2Oc3ccccc3C3CC(c4ccc(Br)cc4)=NN32)cc1)c1ccccc1 (stereo unspecified)	-0.5	0.2	10.5	-16.2	.	.
O=C(CSc1n[nH]c(-c2ccncc2)n1)c1ccc(Cl)cc1	5.0*	0.0	-12.4	1.8	-1.4	-6.4
CC(=O)Nc1ccc(NC(=O)c2cnc(-c3ccccc3)s2)cc1	5.9*	-0.1	5.7	-5.8	-0.9	-12.0
CC(=O)c1ccc(NC(=O)CSc2nnc(C34CC5CC(CC(C5)C3)C4)n2C)cc1	6.2*	-0.3	0.3	-22.9	-1.2	-8.1
CC(C)n1c(Nc2ccnn2C)nc2c(Nc3ccc(N4CCOCC4)cc3)ncnc21	5.5*	0.1	13.2	-4.8	0.4	-2.8
O=C(NCCC1=CCCCC1)C1CC(=O)N(C2CCCC2)C1 (stereo unspecified)	5.5*	0.0	-1.3	0.0	0.1	6.8
CCOC(=O)C1=C(C)Nc2nnnn2C1c1ccc(OC)c(OC)c1 (stereo unspecified)	-0.1	-0.1	-2.4	0.4	.	.
CCC(C)NC(=O)CSc1nc(NCCc2ccc(OC)c(OC)c2)c2ccccc2n1 (stereo unspecified)	-0.6	-0.1	-5.4	-1.7	.	.
Cc1ccccc1C(=O)N/N=C/c1ccc(Sc2nccn2C)c([N+](=O)[O-])c1	0.3	0.0	-18.5	-14.0	.	.
Cc1ccc(-n2ncc3c(=O)n(Cc4cccnc4)cnc32)cc1	6.6*	0.2	15.2	-13.8	-0.1	0.1
SMILES	GPR151 ag	FBW7 activator	MITF inh	TEAD-YAP inh	GPR151 conf act	GPR119 ag
Cc1ccc2c(CC(=O)N3CCC[C@@H]4CN(CCC(C)C)CC[C@H]43)cc(=O)oc2c1	-0.3	0.0	-22.1	-7.3	.	.
Cc1cc(NS(=O)(=O)c2ccc(NC(=O)c3cccc(Cl)c3Cl)cc2)no1	0.1	-0.2	-4.2	3.9	.	.
O=C1c2ccccc2C(=O)c2c(O)ccc(O)c21	17.9*	0.0	5.2	0.7	0.1	2.3
Cc1cc(C(=O)NNC(=O)CCNC(=O)c2ccc(Cl)cc2)c(C)o1	0.8	0.1	-3.9	0.6	.	.
COCCN1C(=O)CC[C@@]23C1=NC(C(=O)OC)=C(C(=O)OC)[C@@H]2N(C)c1ccccc13	6.9*	0.1	15.0	.	0.7	7.9
CCc1cc2c(=O)c(-c3ccc4c(c3)OCCO4)coc2cc1OC(C)C(=O)OC (stereo unspecified)	6.8*	0.6	3.6	4.2	2.8	-1.5
CCOC(=O)N/N=C(\C)c1cc2ccccc2o1	-1.3	0.0	-12.6	-19.8	.	.
Cc1cc(C)cc(NC(=O)c2cnn3ccccc23)c1	-0.4	0.1	14.4	-42.5	.	.
Cc1[nH]c2ccccc2c1SCCNC(=O)c1ccc(N2C(=O)CCC2=O)cc1	6.2*	-0.1	-2.0	7.3	-1.4	2.5
Cc1c(NC(=O)CSc2ccccc2)c(=O)n(-c2ccccc2)n1C	2.2	0.0	-29.1	7.6	.	.
Cc1ccc(-c2cc(C(F)(F)F)n3ncc(C(=O)Nc4cccc(CCC#N)c4)c3n2)cc1	-1.5	0.0	2.4	-8.3	.	.
O=C(c1ccccc1)N1CCN(Cc2ccccc2)CC1	4.2	0.0	13.3	4.0	.	.
O=C(Nc1nc2n(n1)C(c1ccc(F)cc1)CC(c1ccccc1)N2)c1cccnc1 (stereo unspecified)	5.7*	-0.1	2.8	13.2	0.3	4.3
Cc1ccc(S(=O)(=O)N2CCN(Cc3cccc(C)c3)CC2)cc1	0.4	-0.1	2.8	-6.5	.	.
CCCCN1C(=O)c2ccc(C(=O)Nc3cc(Cl)ccc3C(=O)O)cc2C1=O	7.2*	0.2	3.3	7.9	0.2	-1.1
COc1cc(Nc2cc(-c3ccc(C(N)=O)cc3)nc(N)n2)cc(OC)c1OC	12.0*	0.1	5.5	-2.5	1.8	-3.4
CC(C)Cn1c(=O)[nH]c2nc(-c3cnn(C)c3)cnc21	0.0	-0.1	11.1	0.5	.	.
O=C(Nc1cc(C(=O)NC2CCCCNC2=O)ccc1N1CC2CC(C1)c1cccc(=O)n1C2)c1ccc(F)cc1 (stereo unspecified)	-0.1	0.1	-6.8	-3.7	.	.
Cc1ccc(C2=NS(=O)(=O)N(C)C(C(=O)N(C)C3CCCCC3)=C2)cc1	-2.0	-0.2	5.9	-0.1	.	.
CC(=O)c1cccc(NC(=O)/C=C/c2cccc3ccccc23)c1	0.9	-0.1	-11.1	-17.7	.	.
CC(=O)Oc1ccc(/C=c2/sc3nc(=O)c(Cc4ccc(F)cc4)nn3c2=O)cc1	1.1	0.0	-1.1	10.7	.	.
O=C1NC(c2ccc(Cl)cc2Cl)Oc2ccccc21 (stereo unspecified)	8.9*	0.5	12.3	3.2	2.0	-1.4
CCC(=O)N1CCc2cc(-c3nc(N)sc3C)ccc21	-2.0	0.0	14.1	10.2	.	.
